# Measurements published in the supplement of paper PMC10681739.
# Biological target: T1, ETS1 (UniProt P14921)
# T1 sequence: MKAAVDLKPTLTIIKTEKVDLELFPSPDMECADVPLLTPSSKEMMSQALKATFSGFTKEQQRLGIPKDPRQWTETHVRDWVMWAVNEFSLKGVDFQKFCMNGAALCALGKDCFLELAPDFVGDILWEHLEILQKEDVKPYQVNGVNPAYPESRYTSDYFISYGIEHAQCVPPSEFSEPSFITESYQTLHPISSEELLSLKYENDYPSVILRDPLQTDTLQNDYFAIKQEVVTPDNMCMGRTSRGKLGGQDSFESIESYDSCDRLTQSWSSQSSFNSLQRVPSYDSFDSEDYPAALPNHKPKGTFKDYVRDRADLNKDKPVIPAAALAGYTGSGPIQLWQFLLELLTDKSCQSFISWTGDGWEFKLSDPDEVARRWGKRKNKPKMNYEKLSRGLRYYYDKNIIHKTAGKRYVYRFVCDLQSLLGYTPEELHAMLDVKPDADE
# Assay: TF binding intensity (PBM fluorescence), negative control probe (arbitrary fluorescence units); higher = stronger binding
# Protocol: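 gcPBM negative-control 36-bp genomic probes lacking TF binding sites. Each was incubated with recombinant human ETS1 or RUNX1 alone and detected by antibody fluorescence. Values are medians over replicate spots (4 spots for the ETS1-RUNX1 arrays, 3 for the ETS1-ETS1 array). The probes sit in constant array flanks that are not printed.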
row,Sequence,TF binding intensity
1,ACATGTCAAAGAGCTTCTTTAAGCAGTAGGTGGTTT (protein concentration 10 nM),143
2,GGTAATAGTTACTGCTGTGGTCTGAATGTTTGTGTC (protein concentration 1 nM),555
3,GAGCCCTTCTGGCCTCCCTGTATAAGTCCAGACTGA (protein concentration 10 nM),96.9
4,TTGAAATGCATTCTCTGTGGGCATATGAAGTAGATT (protein concentration 1 nM),410
5,AAATAAATTCTTGTCTGGGGCCGACATCTGTGTGGA (protein concentration 10 nM),119
6,CACACACTAAATCTCTGTACTAAATGAAAGGTTGCT (protein concentration 10 nM),139
7,CCCACTGTAATAGGCAGATACTGATGAAGTCCTGCA (protein concentration 10 nM),147
8,TAACAGGGAGATAAAACGGGTGAGAGCCCCCTAGGA (protein concentration 10 nM),103
9,TAAGATCCACTGGCTTGAAATTCTTGCTGCCAGCAC (protein concentration 10 nM),130
10,TTCTAAAGAAATCACAGTCAAATCTACCATTTGCGT (protein concentration 10 nM),99.5
11,CACAGGTTCTTCTTCAAGGGCAGGGCACTGCACCTT (protein concentration 10 nM),110
12,AACAGCCCCCTGAACTGCAGGGTGTGACTGTTAGCC (protein concentration 10 nM),140
13,TTTTTTTTTTTGGTCTGTGGTTTTGGAGTTTTTGTT (protein concentration 1 nM),716
14,CAGGCATCTGTCATGCCCAGTAATTAATTGCTCCAA (protein concentration 10 nM),117
15,GTTTCTTATAAGCAGAAACACTAACAAAGGACAGCG (protein concentration 10 nM),146
16,AGAGGCATGAAAACAAATGAGACTAGGATGAGTTGG (protein concentration 10 nM),131
17,TTTTGGATGATGCAAACCGCGCAAAAGCAGCATTCA (protein concentration 1 nM),449
18,AGAGAATCTGATTGGTTGTTGACCTTTGGGACAAGT (protein concentration 10 nM),105
19,GGCAAGCTTATATAGTTTGCTTCATAAAACTCTATT (protein concentration 10 nM),119
20,GCTATTTTCTCTGCTTGAACATACCGTGTACACACA (protein concentration 10 nM),178

row,Sequence,TF binding intensity
1,AACTTGTCCCTGGAATGTGGTTGAAACAGACTTAGG (protein concentration 1 nM),448
2,AGTTTTTTGTTTTGAGCCGCAGTCTCGCTCTGTCGC (protein concentration 1 nM),351
3,ATAGTACAAGCACTAGTCAAAGCTAGAGGTCACTCT (protein concentration 10 nM),111
4,GGGGGTATAGGGGAGCAGTCCCATGTAGTAGTAGAA (protein concentration 10 nM),172
5,GCCCTCTGCGGGGCAACAGCACGAGGCATTACCCCT (protein concentration 10 nM),107
6,TGACTCTCCCCTCCATTCCCACCCCATACCCCCTTC (protein concentration 10 nM),198
7,CAGGAGAAATATGAGATTAAGAACACATGATGTTAA (protein concentration 10 nM),123
8,ACCTCATCGAAAGTCTCTCTGGAGGCTGAGTTTGTC (protein concentration 10 nM),123
9,CCATTAGTTCATCTTACACTCTGCCCTTTAACGTGG (protein concentration 10 nM),127
10,AAAATACTGCCTTCAAGTACTGTGACTCTTTTCAGG (protein concentration 10 nM),112
11,CCGGGACCCCGCCCCCGATCCCCGCCTACCGGGGCC (protein concentration 10 nM),209
12,CCTCGGGGGCCAATGTGTGCCTGTGGTGTGCGATTC (protein concentration 10 nM),121
13,TCCGATGTTACCTGGGCTGGGCCATGGAGAATGGCG (protein concentration 10 nM),112
14,AGTTTCACTGCCCTAAAAATCCTCCGTGCGCCGCCT (protein concentration 10 nM),123
15,ACTCTAGTTTGTGATTTTTAAAACGTTTGAAAGCCA (protein concentration 10 nM),124
16,TGCCGTGTACTTGATCTTGTCCCACAGAATCACCTG (protein concentration 10 nM),112
17,AACACTCAGTGTATTTTAATAAACAACATTTTTTAA (protein concentration 10 nM),96.6
18,TAATCCCAGCACTTTGGGAATCCAAGGCAGTCAAAT (protein concentration 10 nM),94.8
19,GGCTCCTATATTAAAATTGGTATTAGTAGACAATGT (protein concentration 10 nM),131
20,CGCCAGGGGGAGCAACAGAAATCCACACCAGGGAAG (protein concentration 10 nM),173
